In PubChem BioAssay (NCI) one finds growth data, which are given here for 8 compounds.

SMILES strings stand for the structures. Compounds without any hit were thinned out: in the full panel of roughly 83,000, 20% have a hit.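 A percent growth of 40 corresponds to 60% growth inhibition; 0 means no net growth; -100 means all cells died. Active threshold: below 10.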 Values without a mark were called inactive. Active and inactive are the calls of the source.

Some test systems named below: HCT-15 colon; HT29 colon; SNB-75 CNS; SNB-19 CNS; U251 CNS; PC-3 prostate; SK-MEL-5 melanoma; LOX IMVI melanoma; SK-MEL-28 melanoma; SK-MEL-2 melanoma; EKVX NSCLC; UO-31 renal; TK-10 renal; ACHN renal; CAKI-1 renal; A498 renal; CCRF-CEM leukemia; MOLT-4 leukemia; UACC-62 melanoma; SN12C renal.
Common to all, as to assay: NCI-60 one-dose screen, 48 h (100 = growth as untreated, 0 = no growth, -100 = all killed)
Details in all cases: 10 µM unless noted

Take `O=C1/C(=C/c2ccccc2[N+](=O)[O-])COc2ccc(O)cc21`: the growth with HCT-15 colon is -8.7% (active); in the test on HT29 colon, -20.8% (active); in the test with SNB-75 CNS it was 43.2%; in the test on SNB-19 CNS it was 62.7%; in the test on U251 CNS, 7.41% (active); in the test with PC-3 prostate, 4.19% (active). Also, the growth is 59.1% in the test on SK-MEL-5 melanoma; -66.1% (active) in the test with LOX IMVI melanoma; -5.79% (active) in the test with SK-MEL-28 melanoma; 57.1% in the test with SK-MEL-2 melanoma; 54.7% in the test with EKVX NSCLC; -68.7% (active) in the test with UO-31 renal. The growth with TK-10 renal was 27.4%; in the test on ACHN renal, -13.5% (active); in the test with CAKI-1 renal it was -15.3% (active); in the test with A498 renal, 85.8%; with CCRF-CEM leukemia, 0.864% (active); with MOLT-4 leukemia, 4.74% (active).
Consider `O=C1c2cc3c(cc2-c2c1c1ccc(Cl)cc1c(=O)n2C[C@H](O)CO)OCO3`, for which the growth in the test on HCT-15 colon was 4.59% (active); with HT29 colon, 0.971% (active); with SNB-75 CNS it was -9.59% (active); in the test on SNB-19 CNS, 14.1%; with U251 CNS, 0.379% (active); with SK-MEL-5 melanoma, -96.6% (active). For the same compound, the growth was -62% (active) with UACC-62 melanoma; -31.9% (active) in the test on LOX IMVI melanoma; -6.11% (active) in the test on SK-MEL-28 melanoma; -9.57% (active) in the test on SK-MEL-2 melanoma; 4.75% (active) in the test on EKVX NSCLC; -85.6% (active) in the test with UO-31 renal. Moreover, the growth is 14.6% in the test with TK-10 renal; -72.2% (active) in the test on ACHN renal; -35.3% (active) in the test on CAKI-1 renal; -79.1% (active) in the test on A498 renal; 9.33% (active) with CCRF-CEM leukemia; -17.2% (active) in the test with MOLT-4 leukemia.
As for `COc1ccc(C2=C/C(=C\c3ccc(Cl)cc3)C(=O)N2/N=C/c2ccc(Cl)cc2)cc1`, the growth was 98.8% in the test on HCT-15 colon; 86.8% in the test on HT29 colon; 105% with SNB-75 CNS; 96.7% in the test on SNB-19 CNS; 84.5% with U251 CNS; 99.5% with SK-MEL-5 melanoma. Further, the growth in the test on UACC-62 melanoma is 84.4%; in the test on LOX IMVI melanoma, 99.1%; in the test with SK-MEL-28 melanoma it was 101%; with SK-MEL-2 melanoma it was 107%; in the test on EKVX NSCLC it was 93.8%; in the test with SN12C renal, 87.7%. For the same compound, the growth in the test with UO-31 renal is 79.4%; in the test with TK-10 renal, 87.2%; in the test with ACHN renal it was 98.3%; in the test on CAKI-1 renal, 90.5%; in the test on A498 renal, 103%; in the test with CCRF-CEM leukemia it was 100%. Also, the growth in the test on MOLT-4 leukemia was 92%.
On to `Cc1ccc(Nc2nc(-c3ccc(F)cc3)c(C#N)c(=O)n2C)cc1`, for which the growth in the test on HCT-15 colon is 55%; in the test with HT29 colon, 78.2%; with SNB-75 CNS, 30%; with SNB-19 CNS it was 56.2%; with U251 CNS it was 68.2%; in the test on SK-MEL-5 melanoma, 77.2%. Further, the growth with UACC-62 melanoma was 51.8%; with LOX IMVI melanoma, 74.3%; in the test with SK-MEL-28 melanoma, 74.1%; with SK-MEL-2 melanoma, 70.8%; with EKVX NSCLC it was 54.6%; with SN12C renal, 62.9%. Besides, the growth with UO-31 renal is 44.8%; in the test with TK-10 renal, 55.4%; with ACHN renal, 63%; with CAKI-1 renal, 59.3%; in the test on A498 renal, 42.7%; with CCRF-CEM leukemia it was 98.8%. For the same compound, the growth with MOLT-4 leukemia is 81.5%.
Regarding `O=C(CCCCCCN1CC(=O)N2[C@@H](C3CCCCC3)c3[nH]c4ccccc4c3C[C@H]2C1=O)NO`, the growth with HCT-15 colon was 115%; in the test on SNB-75 CNS, 38.1%; with SNB-19 CNS it was 74.6%; in the test with U251 CNS, 70.2%; in the test with PC-3 prostate, 62.7%; with SK-MEL-5 melanoma it was 66%. The growth with UACC-62 melanoma is 35.3%; in the test with LOX IMVI melanoma it was -3.25% (active); with SK-MEL-28 melanoma, 60.7%; in the test on SK-MEL-2 melanoma, 69.2%; in the test on EKVX NSCLC it was 77.7%; in the test on SN12C renal, -97.1% (active). Further, the growth is 84.8% in the test with UO-31 renal; 48.5% in the test with TK-10 renal; 88.7% in the test on ACHN renal; 70.8% in the test on CAKI-1 renal; 82.1% in the test on A498 renal; 26.5% in the test on CCRF-CEM leukemia. In the test on MOLT-4 leukemia, the growth is 10.3%.
As to `CN(C)c1ccc(/C=C/C(=O)c2ccccc2)cc1`, the growth is 62.1% in the test on HCT-15 colon; 100% in the test with SNB-75 CNS; 90.4% in the test with SNB-19 CNS; 69.3% with U251 CNS; 71.6% in the test on PC-3 prostate; 89.3% in the test with SK-MEL-5 melanoma. Moreover, the growth with UACC-62 melanoma was 93.1%; in the test with LOX IMVI melanoma it was 78.3%; with SK-MEL-28 melanoma, 96.8%; with SK-MEL-2 melanoma it was 93.5%; in the test with EKVX NSCLC it was 97.9%; in the test on SN12C renal it was 84.8%. Further, the growth is 67.5% in the test on UO-31 renal; 74.5% in the test with TK-10 renal; 109% in the test with ACHN renal; 97.1% with CAKI-1 renal; 74% in the test on A498 renal; 66.1% with CCRF-CEM leukemia.
Consider `COc1ccc(C2CC(c3ccc4c(c3)OCO4)=Nc3c(N)ncnc3N2)cc1` (stereo not drawn), for which the growth with HCT-15 colon is 94.3%; in the test on SNB-75 CNS, 86.6%; with SNB-19 CNS, 88.8%; in the test with U251 CNS it was 101%; with PC-3 prostate, 98.6%; with SK-MEL-5 melanoma, 87.8%. The growth in the test with UACC-62 melanoma was 90.3%; in the test with LOX IMVI melanoma it was 101%; with SK-MEL-28 melanoma, 112%; in the test on SK-MEL-2 melanoma it was 72.6%; in the test on EKVX NSCLC it was 119%; with SN12C renal it was 111%. Besides, the growth is 89.4% with UO-31 renal; 118% in the test with TK-10 renal; 120% with CAKI-1 renal; 94.4% in the test on A498 renal; 3.41% (active) in the test on CCRF-CEM leukemia; 91.9% with MOLT-4 leukemia.
Turning to `NC(=O)c1ccc(NC(=O)c2oc3ccccc3c2-c2cnn(-c3ccccc3)c2)cc1`, the growth in the test on HCT-15 colon is 43.2% [50 µM]; in the test with SNB-75 CNS it was -25.5% [50 µM] (active); with SNB-19 CNS, 2.3% [50 µM] (active); in the test on U251 CNS, -19.2% [50 µM] (active); with PC-3 prostate, 6.29% [50 µM] (active); in the test with SK-MEL-5 melanoma, 4.65% [50 µM] (active). The growth was 45.3% [50 µM] in the test on UACC-62 melanoma; -22.6% [50 µM] (active) with LOX IMVI melanoma; 25.6% [50 µM] in the test on SK-MEL-28 melanoma; 61.5% [50 µM] in the test with SK-MEL-2 melanoma; 7.54% [50 µM] (active) with EKVX NSCLC; 14.7% [50 µM] in the test with SN12C renal. For the same compound, the growth in the test with UO-31 renal is -1.76% [50 µM] (active); with TK-10 renal it was 44.5% [50 µM]; in the test with ACHN renal, -11.1% [50 µM] (active); with CAKI-1 renal, -29.4% [50 µM] (active); in the test with A498 renal it was 16.4% [50 µM]; in the test on CCRF-CEM leukemia, 73.1% [50 µM]. Besides, in the test with MOLT-4 leukemia, the growth is 61.2% [50 µM].
